# Publication PMC11062922 (Nature Chemical Biology, 2023)
# Where two headings read alike, the source gives them in different places.
# Tests used:
# Set-up in all cases: species or system human, MV4-11 + K-562 + COLO205 + SK-N-BE2 + OVCAR-8
# CDK17 = conditions: read-out: apparent Kd, compound concentrations: 100 nM and 1000 nM (sheet 'Samples'), n = 1
# CSNK1A1 = conditions: read-out: apparent Kd, compound concentrations: 100 nM and 1000 nM (sheet 'Samples'), n = 1
# HCK = conditions: read-out: apparent Kd; compound concentrations: 100 nM and 1000 nM (sheet 'Samples'), CATDS: 1.6731376225889199E-2; n = 1
# MAPK8 = conditions: read-out: apparent Kd, compound concentrations: 100 nM and 1000 nM (sheet 'Samples'), n = 1
# PHKG2 = conditions: read-out: apparent Kd, n = 1
# SRC = conditions: read-out: apparent Kd, n = 1
# STK16 = conditions: read-out: apparent Kd, compound concentrations: 100 nM and 1000 nM (sheet 'Samples'), n = 1
# STK3 = conditions: read-out: apparent Kd, compound concentrations: 100 nM and 1000 nM (sheet 'Samples'), n = 1
# YES1 = conditions: read-out: apparent Kd, n = 1
# ADCK1 = conditions: read-out: apparent Kd, n = 1
# RIOK2 = conditions: read-out: apparent Kd, n = 1
# TNIK = conditions: read-out: apparent Kd, n = 1
# ABL2 = conditions: read-out: apparent Kd; compound concentrations:100 nM and 1000 nM (sheet 'Samples'); n = 1
# EPHA2 = conditions: read-out: apparent Kd; compound concentrations:100 nM and 1000 nM (sheet 'Samples'); n = 1
# PRKX = conditions: read-out: apparent Kd; compound concentrations: 100 nM and 1000 nM (sheet 'Samples'), CATDS: 5.4979506066670798E-2; n = 1
# MAPK10 = conditions: read-out: apparent Kd, compound concentrations: 100 nM and 1000 nM (sheet 'Samples'), n = 1
# CSNK1E = conditions: read-out: apparent Kd; compound concentrations: 100 nM and 1000 nM (sheet 'Samples'), CATDS: 2.3726321551731398E-2; n = 1
# ROCK2 = conditions: read-out: apparent Kd, compound concentrations: 100 nM and 1000 nM (sheet 'Samples'), n = 1
# [1] = compound concentrations:100 nM and 1000 nM (sheet 'Samples')
smiles,measurement,setting,value
CCn1c(-c2cccnc2O)nc2cnccc21 [SB-736715],potency estimated from few doses,CDK17; CATDS: 1.55525424836102E-2,1200 nM
same,potency estimated from few doses,CSNK1A1; CATDS: 1.24384070369575E-2,1990 nM
same,potency estimated from few doses,HCK,1040 nM
same,potency estimated from few doses,MAPK8; CATDS: 1.2937412229939001E-2,1800 nM
same,potency estimated from few doses,"PHKG2; compound concentrations: 100 nM and 1000 nM (sheet 'Samples'), CATDS: 1.25059866085428E-2",1960 nM
same,potency estimated from few doses,"SRC; compound concentrations: 100 nM and 1000 nM (sheet 'Samples'), CATDS: 1.60653948835471E-2",1130 nM
same,potency estimated from few doses,STK16; CATDS: 1.41773006803768E-2,1460 nM
same,potency estimated from few doses,STK3; CATDS: 1.16838495849846E-2,2360 nM
same,potency estimated from few doses,"YES1; compound concentrations: 100 nM and 1000 nM (sheet 'Samples'), CATDS: 1.8559890598855499E-2",859 nM
CN(C)CCNC(=O)Nc1ccc(N(C)c2ccnc(Nc3ccc(CS(C)(=O)=O)cc3)n2)cc1.Cl [GW830900A],potency estimated from few doses,ADCK1; [1],88.9 nM
NC(=O)c1cc(-c2ccccc2)cc2c(C3CCNCC3)c[nH]c12 [GSK301362A],potency estimated from few doses,ADCK1; [1],1520 nM
CCCc1cc(N2CCCN(C)CC2)nc2sc3c(N)ncnc3c12 [BI00604564],potency estimated from few doses,"ADCK1; compound concentrations: 100 nM and 1000 nM (sheet 'Samples'), CATDS: 0.15175006426197701",1550 nM
same,potency estimated from few doses,"RIOK2; compound concentrations: 100 nM and 1000 nM (sheet 'Samples'), CATDS: 0.19130476647028",959 nM
CNCc1ccc(-c2cc(-c3nc(-c4ccc(S(=O)(=O)C(C)C)cc4)cnc3N)on2)cc1 [VE-822],potency estimated from few doses,TNIK; [1],1650 nM
CC(=O)N[C@@H](Cc1ccc(OP(=O)(O)O)cc1)C(=O)N[C@H]1CCC(=O)N2CCC[C@@H](C(=O)NCc3ccc(Cl)cc3)N2C1=O [RO0325308-000],potency estimated from few doses,ABL2,60.3 nM
same,potency estimated from few doses,EPHA2,1130 nM
same,potency estimated from few doses,PHKG2; [1],1880 nM
same,potency estimated from few doses,RIOK2; [1],141 nM
same,potency estimated from few doses,SRC; [1],1040 nM
same,potency estimated from few doses,YES1; [1],1030 nM
O=C1N=C(NCc2cccs2)O/C1=C\c1ccc2ncccc2c1 [RO4624208-000],potency estimated from few doses,PRKX,966 nM
same,potency estimated from few doses,"TNIK; compound concentrations: 100 nM and 1000 nM (sheet 'Samples'), CATDS: 4.4189138056131998E-2",2330 nM
O=C(O)C(F)(F)F.O=c1[nH]ccc2nc(N[C@@H]3CCNC3)nc(Nc3ccc4c(c3)S(=O)(=O)CC4)c12 [GSK2181306A],potency estimated from few doses,"ADCK1; compound concentrations: 100 nM and 1000 nM (sheet 'Samples'), CATDS: 1.2751360912585E-2",448 nM
same,potency estimated from few doses,CDK17; CATDS: 9.5654152520578493E-3,979 nM
same,potency estimated from few doses,CSNK1A1; CATDS: 1.4603210367733301E-2,330 nM
same,potency estimated from few doses,"PHKG2; compound concentrations: 100 nM and 1000 nM (sheet 'Samples'), CATDS: 1.09538750738594E-2",657 nM
same,potency estimated from few doses,"RIOK2; compound concentrations: 100 nM and 1000 nM (sheet 'Samples'), CATDS: 8.1231795228866102E-3",1810 nM
same,potency estimated from few doses,STK16; CATDS: 9.1549687714340792E-3,1130 nM
same,potency estimated from few doses,STK3; CATDS: 1.36866990132516E-2,381 nM
same,potency estimated from few doses,"TNIK; compound concentrations: 100 nM and 1000 nM (sheet 'Samples'), CATDS: 1.2529799183739801E-2",467 nM
COC(=O)c1cccc(NC(=O)NC2CCN(c3ccnc(Nc4cc(OC)c(OC)c(OC)c4)n3)C2)c1 (centres unmarked) [GSK1379767A],potency estimated from few doses,"RIOK2; compound concentrations: 100 nM and 1000 nM (sheet 'Samples'), CATDS: 9.3299595876540298E-2",2110 nM
Cc1cc(-c2ccnc(Nc3cccc(C#N)c3)n2)cc(C)c1O [GSK1440913A],potency estimated from few doses,"ADCK1; compound concentrations: 100 nM and 1000 nM (sheet 'Samples'), CATDS: 7.9755280277017199E-2",1350 nM
same,potency estimated from few doses,MAPK10; CATDS: 8.7033733779345604E-2,990 nM
c1ccc(-c2n[nH]cc2Nc2ccnc3ccccc23)nc1 [GW694077X],potency estimated from few doses,CSNK1A1; CATDS: 2.3053021042780501E-2,2030 nM
same,potency estimated from few doses,CSNK1E,1790 nM
same,potency estimated from few doses,MAPK8; CATDS: 2.3443095841232799E-2,1880 nM
same,potency estimated from few doses,"RIOK2; compound concentrations: 100 nM and 1000 nM (sheet 'Samples'), CATDS: 3.1389541451057497E-2",683 nM
Cl.Cl.NC(CNC(=O)c1cc(Br)c(-c2ccnc3[nH]ccc23)s1)c1ccccc1.NC(CNC(=O)c1cc(Br)c(-c2ccnc3[nH]ccc23)s1)c1ccccc1 (centres unmarked) [GSK1322949A],potency estimated from few doses,ROCK2; CATDS: 0.12553300825941399,122 nM
COc1cc[nH]c1/C=C1\C(=O)Nc2ccc(F)c(C#CC3(O)CCNCC3)c21.Cl [RO0282986-001],potency estimated from few doses,"ADCK1; compound concentrations: 100 nM and 1000 nM (sheet 'Samples'), CATDS: 9.6711432627754196E-3",1510 nM
same,potency estimated from few doses,CSNK1A1; CATDS: 9.4699947154489802E-3,1660 nM
same,potency estimated from few doses,MAPK10; CATDS: 9.5486825617733494E-3,1600 nM
same,potency estimated from few doses,MAPK8; CATDS: 1.15534009295916E-2,801 nM
same,potency estimated from few doses,"PHKG2; compound concentrations: 100 nM and 1000 nM (sheet 'Samples'), CATDS: 1.06478310552471E-2",1050 nM
same,potency estimated from few doses,ROCK2; CATDS: 1.22765922159753E-2,668 nM
same,potency estimated from few doses,STK16; CATDS: 1.3388611542508999E-2,526 nM
same,potency estimated from few doses,STK3; CATDS: 1.6307369361129399E-2,326 nM
same,potency estimated from few doses,"TNIK; compound concentrations: 100 nM and 1000 nM (sheet 'Samples'), CATDS: 1.31715083861153E-2",550 nM
